Data on ten compounds can be found in PubChem BioAssay (NCATS).

SMILES strings stand for the structures. Inconclusive results are not listed. Where a call stands in place of a potency, no number is given. Calls of active or inactive are those of the source. Calls come from the whole dose curve; as a rule, active = well fitted inhibition curve with a large enough effect; inconclusive = small, poorly fitted or top-dose-only effect; inactive = flat fitted curve, though single readings scatter.

Calcium and integrin-binding protein 1 (Homo sapiens), sequence (Q99828 whole entry, looked up): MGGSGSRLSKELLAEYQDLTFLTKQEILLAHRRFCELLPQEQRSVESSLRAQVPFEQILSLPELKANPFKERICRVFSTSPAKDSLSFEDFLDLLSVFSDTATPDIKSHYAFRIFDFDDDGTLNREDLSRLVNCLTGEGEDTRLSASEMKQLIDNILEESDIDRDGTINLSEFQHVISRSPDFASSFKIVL

In the assay the target is Calcium and integrin-binding protein 1 (Homo sapiens) (UniProt Q99828). In words: Primary qHTS for Identification of Calcium Integrin Binding Protein 1 (CIB1) Competitor (AID 1508620).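 Note: GST tagged CIB1 binding a fluorescein labelled alphaIIb integrin peptide tracer; top concentration of the series differs between compounds.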 The conditions noted are these: CIB1-GST / FITC-alphaIIb peptide fluorescence polarization; series mostly up to 57.7 µM. In short, it runs like this:
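Fluorescence polarization competition: CIB1-GST (1 uM final) preincubated with compound 15 min at room temperature, then FITC-labeled alphaIIb peptide (100 nM final) added for another 15 min. Polarization read at Ex 480/Em 540.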
(In general: qHTS replaces the single test concentration by a dilution series.)
`CC(=O)N(C)C1(c2ccccc2)CCN(CCC[C@]2(c3ccc(Cl)c(Cl)c3)CCCN(C(=O)c3ccccc3)C2)CC1`: the Potency result was “inactive”. On to `Cc1ccc(Nc2cc(-c3cccc(N4C(=O)c5ccccc5C4=O)c3)ncn2)cc1NS(C)(=O)=O`, for which the Potency result is “inactive”. With `COc1ccc(Cc2ccc(NC(N)=O)cc2)cc1-c1cccc(Cl)c1`, the Potency entry is “inactive”. Consider `CC1(C)S[C@H]2[C@H](NC(=O)[C@@H](N)c3ccc(O)cc3)C(=O)N2[C@@H]1C(=O)O`, for which the Potency entry was “inactive”. As for `CS(=O)c1ccc(-c2nc(-c3ccc(F)cc3)c(-c3ccncc3)[nH]2)cc1` (stereo not given), the Potency entry was “inactive”. On to `CO[C@H]1C[C@@H]2CC[C@@H](C)[C@@](O)(O2)C(=O)C(=O)N2CCCC[C@@H]2C(=O)O[C@H]([C@H](C)C[C@@H]2CC[C@H](OC(=O)C(C)(CO)CO)[C@H](OC)C2)CC(=O)[C@H](C)C=C(C)[C@@H](O)[C@@H](OC)C(=O)[C@H](C)C[C@H](C)C=CC=CC=C1C`, for which the Potency entry was “inactive”. As for `COc1ccc2cc(-c3nc(-c4ccc(S(C)=O)cc4)[nH]c3-c3ccncc3)ccc2c1` (stereo not given), the Potency entry is “inactive”. Regarding `C=CCc1ccc(O)c(-c2ccc(O)c(CC=C)c2)c1`, the Potency result was “inactive”. As for `CO[C@H]1C[C@@H]2CC[C@@H](C)[C@@](O)(O2)C(=O)C(=O)N2CCCC[C@@H]2C(=O)O[C@H]([C@H](C)C[C@@H]2CC[C@H](OCCO)[C@H](OC)C2)CC(=O)[C@H](C)C=C(C)[C@@H](O)[C@@H](OC)C(=O)[C@H](C)C[C@H](C)C=CC=CC=C1C`, the entry is “inactive”; as for `CN(C)C1CCN(C(=O)c2ccc(NC(=O)Nc3nc(N4CCOCC4)nc(N4CCOCC4)n3)cc2)CC1`, “inactive”.
